Measurements from PubChem BioAssay (Tox21).
Records with an inconclusive call do not appear. Active and inactive are the calls of the source. Unless noted, the call rests on the fitted dose curve; in most records, active means well fitted curve in the direction sought with a large enough effect in the repeat runs; inconclusive means weak or mixed curves; inactive means no such curve, though single readings can be large; an effect the other way counts as inactive or inconclusive.

Experiments:
[1] = qHTS assay to identify small molecule antagonists of the vitamin D receptor (VDR) signaling pathway - cell viability counter screen (AID 743225); further: nearly all actives have a fitted effect of over 50% in size
Summary of the method: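 Cytotoxicity toward the VDR-bla HEK 293T line was scored by ATP-based CellTiter-Glo luminescence, read in the wells already used for the beta-lactamase readout after 16 h compound treatment under 3 nM 1-alpha,25-dihydroxyvitamin D3 stimulation.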

[2] = qHTS assay to identify small molecule agonists of the NFkB signaling pathway (AID 1159509; active means well fitted curve in the direction sought with a large enough effect in the signal ratio in the repeat runs, not every such curve was filed as active; the % refers to the signal ratio; further: series mostly up to about 61 µM)
Summary of the method: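 Beta-lactamase reporter assay run in quantitative high-throughput format on an NF-kB-responsive ME-180 line, with 5 hr compound treatment and a FRET-based blue/green fluorescence readout.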

[3] = qHTS assay to identify small molecule agonists of the NFkB signaling pathway - cell viability counter screen (AID 1159515; calls by dose curve; further: series mostly up to about 61 µM; nearly all actives have a fitted effect of over 55% in size)
Summary of the method: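 Tox21 library compounds were tested for cytotoxicity against NFkB-bla ME-180 cells during a 5 hr exposure at 37 C. CellTiter-Glo luminescence served as the viability read-out.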

[4] = qHTS assay to identify small molecule agonists of the endoplasmic reticulum stress response signaling pathway (AID 1159516; active means well fitted activation curve with a large enough effect in the signal ratio in the repeat runs, not every such curve was filed as active; the % refers to the signal ratio)
Summary of the method: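 Fluorescence at 460 and 530 nm (405 nm excitation) reports beta-lactamase from an ER stress response element in HeLa cells treated 5 hr at 37 C.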

[5] = qHTS assay to identify small molecule agonists of the endoplasmic reticulum stress response signaling pathway - cell viability counter screen (AID 1159517; calls by dose curve; further: series mostly up to about 61 µM; nearly all actives have a fitted effect of over 50% in size)
Summary of the method: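 Steps: seed 1,500 ESRE-bla HeLa cells per well; incubate overnight at 37 C, 5% CO2; add compounds in DMSO for 5 hr; run FRET substrate 2 hr RT; add CellTiter-Glo, wait 30 min, read luminescence.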

[6] = qHTS assay to identify small molecule antagonists of the retinoid-related orphan receptor gamma (ROR-gamma) signaling pathway - cell viability counter screen (AID 1159520); further: nearly all actives have a fitted effect of over 50% in size
Summary of the method: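 Tet-on ROR gamma CHO cells were given compounds for 2 hr, then doxycycline hyclate at 1 uM final, and incubated 16 hr at 37 C. Viability was measured as ATP content by CellTiter-Glo luminescence.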

[7] = target: Nuclear receptor ROR-gamma (Homo sapiens) (UniProt P51449); assay: qHTS assay to identify small molecule antagonists of the retinoid-related orphan receptor gamma (ROR-gamma) signaling pathway (AID 1159521;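 further: CHO cells with doxycycline inducible ROR-gamma driving an RORE luciferase reporter; top concentration of the series differs between compounds; nearly all actives have a fitted effect of over 50% in size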)
Summary of the method: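 Readout: ONE-Glo luciferase luminescence, 30 min at room temperature. System: Tet-on RORγ CHO, RORE-LUC. Sequence: compound 2 h, doxycycline 1 uM final, 16 h at 37 C.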

[8] = qHTS assay to identify small molecule agonists of the AP-1 signaling pathway - cell viability counter screen (AID 1159525; calls by dose curve; further: nearly all actives have a fitted effect of over 55% in size)
Summary of the method: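 Same-well cytotoxicity counter screen of the Tox21 10K library in ME-180 cells. The readout is ATP-dependent luminescence after 5 h compound treatment. Data are normalised to DMSO and tetra n-octyl ammonium bromide controls.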

[9] = qHTS assay to identify small molecule agonists of the AP-1 signaling pathway (AID 1159526; calls by dose curve)
[10] = target: Retinoic acid receptor RXR-alpha (Homo sapiens) (UniProt P19793); assay: qHTS assay to identify small molecule agonists of the RXR signaling pathway (AID 1159527; calls by dose curve; further: nearly all actives have a fitted effect of over 35% in size)
Chain of Retinoic acid receptor RXR-alpha (Homo sapiens) (P19793 whole entry, looked up): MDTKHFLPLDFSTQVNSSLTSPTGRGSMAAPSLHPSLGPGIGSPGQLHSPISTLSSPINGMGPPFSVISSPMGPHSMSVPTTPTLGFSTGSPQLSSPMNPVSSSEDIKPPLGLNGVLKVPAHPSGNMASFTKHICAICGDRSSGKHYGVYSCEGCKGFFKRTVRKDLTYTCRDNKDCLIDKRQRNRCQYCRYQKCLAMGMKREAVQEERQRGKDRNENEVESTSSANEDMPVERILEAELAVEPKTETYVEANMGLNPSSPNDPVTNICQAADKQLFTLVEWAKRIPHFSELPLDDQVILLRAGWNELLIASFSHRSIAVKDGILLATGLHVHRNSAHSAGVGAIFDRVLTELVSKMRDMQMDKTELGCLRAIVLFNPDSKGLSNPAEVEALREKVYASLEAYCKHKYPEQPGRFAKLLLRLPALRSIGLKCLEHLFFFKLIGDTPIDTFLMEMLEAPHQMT
Summary of the method: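 Reporter activation is measured as beta-lactamase activity via FRET substrate cleavage (emission 460/530 nm) in HEK 293T cells expressing an RXR-alpha-driven bla construct, following 16 hr compound exposure at 37 C.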

[11] = qHTS assay to identify small molecule agonists of the RXR signaling pathway - cell viability counter screen (AID 1159529)
Summary of the method: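 Tox21 10K compounds were tested for cytotoxicity against GeneBLAzer RXR-alpha HEK 293T cells grown in 2% charcoal-stripped FBS. Exposure lasted 16 hr at 37 C, 5% CO2; viability read by CellTiter-Glo luminescence.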

[12] = qHTS assay to identify small molecule antagonists of the retinoid acid receptor (RAR) signaling pathway - cell viability counter screen (AID 1159551); further: nearly all actives have a fitted effect of over 35% in size
Summary of the method: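 In this counter screen, the RARE-luciferase line C3RL4 was exposed for 6 h at 37 C and 5% CO2 to compounds with retinol at 1 uM final. Cellular ATP, read by luminescence, served as the viability measure.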

[13] = qHTS assay to identify small molecule antagonists of the retinoic acid receptor (RAR) signaling pathway (AID 1159552; further: nearly all actives have a fitted effect of over 50% in size)
Summary of the method: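 Overnight-plated C3RL4 reporter cells get compound, then retinol to 1 uM final; plates sit 6 hr at 37 C, 5% CO2. A luciferase reagent is added and light output recorded after 30 min at room temperature.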

[14] = qHTS assay to identify small molecule agonists of the retinoic acid receptor (RAR) signaling pathway (AID 1159553)
Summary of the method: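 In this cell-based screen, 1,000 C3RL4 cells per well were cultured overnight, dosed with test chemicals in DMSO for 6 hr, and assessed for RARE luciferase luminescence.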

[15] = qHTS assay to identify small molecule antagonists of the estrogen related receptor (ERR) signaling pathway from Tox21 library - cell viability counter screen (AID 1224834); further: nearly all actives have a fitted effect of over 30% in size
Summary of the method: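 Counter screen run in ERR cells (2,000 cells/well): cells pre-incubated 6 h, then treated with compounds for 17.5 h at 37 C. Fluorescence was read 30 min after CellTiter-Fluor addition.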

[16] = target: Luciferin 4-monooxygenase (Photinus pyralis) (UniProt P08659); assay: qHTS assay to identify small molecule inhibitors of firefly luciferase (AID 1224835); further: series mostly up to about 120 µM; nearly all actives have a fitted effect of over 25% in size
Chain of Luciferin 4-monooxygenase (Photinus pyralis) (P08659 whole entry, looked up): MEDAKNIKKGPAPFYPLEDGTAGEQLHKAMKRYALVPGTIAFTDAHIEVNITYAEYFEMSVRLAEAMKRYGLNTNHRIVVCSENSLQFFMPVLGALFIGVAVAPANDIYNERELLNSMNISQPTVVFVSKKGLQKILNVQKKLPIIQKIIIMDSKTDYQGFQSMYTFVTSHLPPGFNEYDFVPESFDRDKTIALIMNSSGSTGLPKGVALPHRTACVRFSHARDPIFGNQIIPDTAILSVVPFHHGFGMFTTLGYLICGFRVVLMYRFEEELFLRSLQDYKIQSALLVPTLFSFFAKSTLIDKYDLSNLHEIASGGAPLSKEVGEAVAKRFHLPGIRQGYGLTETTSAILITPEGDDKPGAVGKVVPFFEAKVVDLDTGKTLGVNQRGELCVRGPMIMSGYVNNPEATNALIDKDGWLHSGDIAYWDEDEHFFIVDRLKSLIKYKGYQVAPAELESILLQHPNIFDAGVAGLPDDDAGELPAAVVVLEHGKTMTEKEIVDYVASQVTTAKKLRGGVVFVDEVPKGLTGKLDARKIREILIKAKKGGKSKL
Summary of the method: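 Biochemical qHTS: compounds run as interplate titrations against purified firefly enzyme, with D-luciferin and ATP each at its KM concentration. Light output recorded by CCD imaging.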

[17] = qHTS assay to identify small molecule agonists of the constitutive androstane receptor (CAR) signaling pathway - cell viability counter screen (AID 1224836); further: series mostly up to about 92 µM; nearly all actives have a fitted effect of over 45% in size
Summary of the method: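 Fluorescence from CellTiter-Fluor indicates live cells after 23 h exposure. The human hepatoma line expresses hCAR and a CYP2B6-2.2kb reporter. Incubation medium contains 0.75 uM PK11195 (final).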

[18] = qHTS assay to identify small molecule antagonists of the constitutive androstane receptor (CAR) signaling pathway - cell viability counter screen (AID 1224837); further: series mostly up to about 92 µM; nearly all actives have a fitted effect of over 45% in size
Summary of the method: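 CITCO at 50 nM final was added alongside compounds (15 concentrations) to double-stable hCAR/CYP2B6-2.2kb HepG2 cells. Following 23 hr at 37 C, cell viability was quantified by CellTiter-Fluor fluorescence intensity.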

[19] = target: Nuclear receptor subfamily 1 group I member 3 (Homo sapiens) (UniProt Q14994); assay: qHTS assay to identify small molecule antagonists of the constitutive androstane receptor (CAR) signaling pathway (AID 1224838); further: nearly all actives have a fitted effect of over 40% in size
Chain of Nuclear receptor subfamily 1 group I member 3 (Homo sapiens) (Q14994 whole entry, looked up): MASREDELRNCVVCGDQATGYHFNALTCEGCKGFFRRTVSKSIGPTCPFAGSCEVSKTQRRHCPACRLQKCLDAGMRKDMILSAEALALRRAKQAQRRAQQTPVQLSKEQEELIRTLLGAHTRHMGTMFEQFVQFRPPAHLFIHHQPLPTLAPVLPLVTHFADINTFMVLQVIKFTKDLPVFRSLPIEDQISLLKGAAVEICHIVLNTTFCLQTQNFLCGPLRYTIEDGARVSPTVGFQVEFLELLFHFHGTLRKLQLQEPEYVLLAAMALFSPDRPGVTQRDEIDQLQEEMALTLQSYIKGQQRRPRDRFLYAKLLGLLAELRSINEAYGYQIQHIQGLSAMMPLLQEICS
Summary of the method: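 Inhibition of CITCO-driven (50 nM final) CYP2B6 reporter expression is measured in HepG2 cells stably carrying hCAR. Fifteen compound concentrations are applied for 24 h at 37 C, followed by luciferase luminescence.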

[20] = target: Nuclear receptor subfamily 1 group I member 3 (Homo sapiens) (UniProt Q14994); assay: qHTS assay to identify small molecule agonists of the constitutive androstane receptor (CAR) signaling pathway (AID 1224839); further: series mostly up to about 92 µM; nearly all actives have a fitted effect of over 15% in size
Summary of the method: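 Stable hCAR/CYP2B6-2.2kb HepG2 line in DMEM with 10% FBS; compounds (15 concentrations) and 0.75 uM PK11195 final, 24 h at 37 C/5% CO2, then ONE-Glo luminescence after 30 min.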

Measured: Potency

CC(C)C1OCCN1CCOC(=O)NCCCCCCNC(=O)OCCN1CCOC1C(C)C (stereo not drawn)
inactive: [1] | [2] | [3] | [4] | [5] | [6] | [7] | [8] | [9] | [10] | [11] | [12] | [13] | [14] | [15] | [16] | [17] | [18] | [19]

CC(C)NCC(O)c1ccc2ccccc2c1 (stereo not drawn)
inactive: [1] | [2] | [3] | [4] | [5] | [6] | [7] | [8] | [9] | [10] | [11] | [12] | [13] | [14] | [15] | [16] | [17] | [18] | [19]

Cn1c(=O)c2c(ncn2CCO)n(C)c1=O
inactive: [1] | [2] | [3] | [4] | [5] | [6] | [7] | [8] | [9] | [10] | [11] | [12] | [13] | [14] | [15] | [16] | [17] | [18] | [19] | [20]

CC(=O)CCC1=C(C)CCCC1(C)C
inactive: [1] | [2] | [3] | [4] | [5] | [6] | [7] | [8] | [9] | [10] | [11] | [12] | [13] | [14] | [15] | [16] | [17] | [18] | [19] | [20]

CC1=C(O)C(=O)C(C)O1 (stereo not drawn)
inactive: [1] | [2] | [3] | [4] | [5] | [6] | [7] | [8] | [9] | [10] | [11] | [12] | [13] | [14] | [15] | [16] | [17] | [18] | [19]

CCCCCC/C=C/C(=O)OC
inactive: [1] | [2] | [3] | [4] | [5] | [6] | [7] | [8] | [9] | [10] | [11] | [12] | [13] | [14] | [15] | [16] | [17] | [18]

O=C(O)CCCCCC(=O)O
inactive: [2] | [3] | [4] | [5] | [6] | [7] | [8] | [9] | [10] | [11] | [12] | [13] | [14] | [15] | [16] | [18] | [19] | [20]
